The list is not random: actives were taken first. Their share in the collection is about 2.6%.
Cruzain Triton – qHTS Assay for Promiscuous and Specific Inhibitors of Cruzain (with detergent); purified cruzain, Z-FR-AMC fluorescence, 0.01% Triton; AID 1478, 2009; actives 0.43% (n = 200,000); Cruzipain (Trypanosoma cruzi), P25779; Potency, µM, for inactives: max response, negative = inhibition, most hits filed as inhibitors;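 further: plate controls were neutral wells for no effect and buffer without enzyme for full effect; nearly all actives have a fitted effect of over 40% in size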
Target sequence (P25779 123-467 limits assumed): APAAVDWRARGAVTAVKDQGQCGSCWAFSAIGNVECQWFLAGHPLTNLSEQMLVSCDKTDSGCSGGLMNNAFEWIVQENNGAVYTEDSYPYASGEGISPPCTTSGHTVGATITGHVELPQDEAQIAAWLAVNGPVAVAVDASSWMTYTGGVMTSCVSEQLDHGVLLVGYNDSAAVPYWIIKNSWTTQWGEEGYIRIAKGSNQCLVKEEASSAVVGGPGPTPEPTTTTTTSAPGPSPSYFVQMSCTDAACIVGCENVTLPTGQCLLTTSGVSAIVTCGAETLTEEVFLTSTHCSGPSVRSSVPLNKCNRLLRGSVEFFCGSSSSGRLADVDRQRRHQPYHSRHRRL
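Enzyme 1.5 nM, Z-FR-AMC 2 uM, NaOAc 100 mM pH 5.5, DTT 5 mM, Triton X-100 0.01%; 15 min RT compound preincubation; kinetic ex360/em450, 60 s delta.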
Cruzain inh noDet – qHTS Assay for Promiscuous and Specific Inhibitors of Cruzain (without detergent); purified cruzain, Z-FR-AMC fluorescence, no detergent; Potency, µM, inactives show max response, negative = inhibition, most hits filed as inhibitors; actives 2.3% (n = 200,000); AID 1476, 2009;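 further: plate controls were enzyme without inhibitor for no effect and buffer without enzyme for full effect; nearly all actives have a fitted effect of over 40% in size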
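Detergent-free condition (0.00005% Triton X-100) in acetate buffer pH 5.5 with DTT. 1.5 nM enzyme and compound were pre-mixed 15 min, then 2 uM Z-FR-AMC substrate added; reaction progress from fluorescence change between first and third reads (60 s).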
Starred values were filed as active, the others as inactive; ? = inconclusive. The call rests on the fitted dose curve; in most records, active means well fitted curve in the direction sought with a large enough effect; inconclusive means small, poorly fitted or top-dose-only effect, or another doubt; inactive means no such curve, though single readings can be large; an effect the other way counts as inactive or inconclusive. Potency means the concentration at half of the fitted maximal effect.

SMILES	Cruzain Triton	Cruzain inh noDet
Cc1nnc(NC(=O)Nc2cccc(Cl)c2)s1	0.9%	-0.5%
Cc1nn(-c2ccccc2)c(Cl)c1/C=N/Nc1ccc(Cl)c(C(=O)O)c1	-10.0%	-5.3%
Cc1ccc(Cl)cc1N1CCN(C(c2ccc(C#N)cc2)c2nnnn2C2CCCC2)CC1 (stereo not drawn)	1.9%	20µM*
CCC(CC)C(=O)N1c2ccccc2C(C)(c2ccccc2)CC1(C)C (stereo not drawn)	-3.6%	-8.3%
CCN(CC)S(=O)(=O)c1ccc(Cl)c(NC(=O)COc2ccc(OC)cc2[N+](=O)[O-])c1	-1.5%	12.6µM*
Cc1ccc2cccc(S(=O)(=O)N3CCN(c4cccc(Cl)c4)CC3)c2n1	-0.5%	-2.3%
Cc1cc(C(=O)CSc2nnnn2C)c(C)n1CCc1ccc(F)cc1	6.2%	25.1µM*
Cc1ccc(Cl)cc1NC(=O)COC(=O)c1ccc(COc2ccc3c(C)cc(=O)oc3c2)cc1	-1.4%	7.94µM*
COc1cc(OC)cc(N2C(=O)N(CC(=O)c3ccc(F)cc3)c3ccccc3S2(=O)=O)c1	0.4%	?
O=C(NCc1ccccc1Cl)c1cccc(C(F)(F)F)c1	-5.5%	-2.1%
COc1ccc(S(=O)(=O)N2CCN(C)CC2)c2ccccc12	-1.6%	-0.7%
N=c1oc2ccc3ccccc3c2cc1-c1nc(-c2ccccc2)cs1	-5.3%	25.1µM*
COc1ccc(C=C(c2ccc(OC)cc2)c2ccc(OC)cc2)cc1	-21.5%	12.6µM*
Cc1cc(C(=O)CSc2nc(N)cc(=O)[nH]2)c(C)n1CCc1ccc(F)cc1	1.0%	25.1µM*
CCOC(=O)c1c(NC(=O)C2CCCN(S(=O)(=O)c3ccc(C)cc3)C2)sc2c1CCCC2 (stereo not drawn)	0.3%	15.8µM*
COc1ccccc1CNC(=O)C1CCN(c2nn3c(=O)cc(C)nc3s2)CC1	-6.6%	-5.7%
Cc1cc(C(=O)CSc2nnnn2-c2ccc(O)cc2)c(C)n1Cc1ccc2c(c1)OCO2	-0.5%	15.8µM*
O=c1cc(COc2ccc(Cl)cc2Cl)nc2scc(-c3ccccc3)n12	-6.0%	-13.6%
O=C(Cn1nnc(-c2ccc(Cl)cc2)n1)NCCC1=CCCCC1	10.5%	20µM*
CCn1c(CCCNC(=O)c2ccc(F)cc2)nc2ccccc21	4.8%	-6.7%
CC1CCN(S(=O)(=O)N2CCC(C(=O)NCc3ccccc3Cl)CC2)CC1	0.9%	-15.5%
COc1ccc2c(c1)c1nnc(SCC(=O)N3CCCCC3C)nc1n2C (stereo not drawn)	14.1µM*	-29.8%
C(=N\Nc1nc2ccccc2[nH]1)/c1cccs1	-27.0%	?
CCOC(=O)CCn1cnc2onc(-c3cc(OC)ccc3Cl)c2c1=O	-1.9%	-1.1%
Nc1ccc(-c2nc3ccc(N)cc3o2)cc1	20µM*	15.8µM*
SMILES	Cruzain Triton	Cruzain inh noDet
Cc1ccc(SCC(=O)Nc2ccc3oc(-c4cccc(Cl)c4)nc3c2)cc1	-3.9%	?
CC(=O)Nc1ccc(C2Sc3ccccc3NC3=C2C(=O)c2ccccc23)cc1 (stereo not drawn)	-8.6%	-5.3%
COc1cc(/C=C/c2nc(C#N)c(N3CCN(C)CC3)o2)cc(OC)c1OC	-0.6%	12.6µM*
Cc1cc(C(=O)CSc2nncs2)c(C)n1-c1ccc2c(c1)OCO2	-7.1%	?
CC(=O)N1CCN(c2csc3ccc(Cl)cc3c2=O)CC1	-6.0%	-8.6%
COc1ccc2o/c(=N/NC(=S)Nc3ccccc3)c(C(N)=O)cc2c1	-11.8%	6.31µM*
N#C/C(=C\c1ccc(-c2ccc(Br)cc2)o1)C(=O)Nc1ccccc1O	-0.4%	14.7%
CCOC(=O)c1ccc(Nc2c(-c3ccc(N(C)C)cc3)nc3nc[nH]n23)cc1	0.7%	-4.1%
COc1ccccc1/C=C/C=N/n1c(-c2cc(C)[nH]n2)n[nH]c1=S	-8.7%	3.6%
COc1ccc(-c2c(C)c3ccc(O)c(CN4CCCC4)c3oc2=O)cc1	-6.1%	3.4%
Cc1nn2c(-c3cccc(NC(=O)c4ccccc4)c3)nnc2c2ccccc12	-0.2%	-4.3%
COc1cccc(Nc2nnc(SCc3nc4ccccc4s3)s2)c1	-9.3%	-12.9%
COc1ccc(-c2cc(C(=O)OCC(=O)c3ccc(C)c([N+](=O)[O-])c3)c3ccccc3n2)cc1	-1.3%	10µM*
CCNC(=S)N/N=C1\C(=O)c2cccc3cccc1c23	2.3%	?
Cc1ccc(-c2noc(-c3ccc(NCc4ccco4)c([N+](=O)[O-])c3)n2)cc1	-5.1%	-13.2%
CCC(C(=O)NCc1cc(OC)ccc1OC)n1nc(C)c2sc3ccccc3c2c1=O (stereo not drawn)	-1.0%	8.6%
CN(C)S(=O)(=O)c1ccc(C(=O)Nc2nc(-c3cccs3)cs2)cc1	-6.9%	9.5%
Cc1cccc(NC(=O)N2CCN(C(=O)c3nsc4ccccc34)CC2)c1C	-4.6%	11.2%
N#Cc1cc(-c2ccccc2)nnc1Sc1ccccc1	0.3%	25.1µM*
CCOC(=O)c1c(NC(=S)Nc2ccc(C)cc2)sc2c1CCC2	-5.2%	?
c1cncc(-c2cc(NCc3cccs3)ncn2)c1	1.4%	-2.3%
CC(=O)N/N=C/c1cc([N+](=O)[O-])ccc1OCCOc1ccccc1	1.8%	3.3%
O=C(Nc1nc(-c2cccc([N+](=O)[O-])c2)cs1)C(c1ccccc1)c1ccccc1	-3.5%	10µM*
O=C(Cn1nc(Cc2ccncc2)c2ccccc2c1=O)Nc1cccc(C(F)(F)F)c1	-7.3%	2.0%
COc1ccc(-c2n[nH]c(=S)n2/N=C/C=C\c2ccccc2OC)cc1	-4.5%	-27.1%
O=C(N=Nc1c(O)[nH]c2ccc(Br)cc12)c1cc(-c2cccc3ccccc23)n[nH]1	-2.9%	10µM*
CC(=O)c1c(C)[nH]c(C(=O)CSc2nnc(-c3ccccc3)n2Cc2ccc3c(c2)OCO3)c1C	2.6%	11.6%

Screening data deposited in PubChem BioAssay by National Center for Advancing Translational Sciences (NCATS).
